SMILES strings stand for the structures. Screen size: about 370,000 compounds; about 520 (0.14%) were called active. The entries come from a sample that favours actives as a whole. Values without a mark were called inactive. Rule as the data show it: active = activation above about 40%; inactive = the rest.

In this test the target is Atrial natriuretic peptide receptor 1 (Homo sapiens) (UniProt P16066). The test is described as follows: GC-A stimulated cGMP production enhancers – HEK293 GC-A cells, cGMP TR-FRET, EC30 ANP, primary screen (AID 1671463). The conditions noted are these: at 10 µM, stronger effect = higher value, 0% at EC30 ANP, 100% saturating ANP. (Time-resolved FRET reads energy transfer from a long-lived donor to a nearby acceptor.)
Sequence of Atrial natriuretic peptide receptor 1 (Homo sapiens) (P16066 whole entry, looked up): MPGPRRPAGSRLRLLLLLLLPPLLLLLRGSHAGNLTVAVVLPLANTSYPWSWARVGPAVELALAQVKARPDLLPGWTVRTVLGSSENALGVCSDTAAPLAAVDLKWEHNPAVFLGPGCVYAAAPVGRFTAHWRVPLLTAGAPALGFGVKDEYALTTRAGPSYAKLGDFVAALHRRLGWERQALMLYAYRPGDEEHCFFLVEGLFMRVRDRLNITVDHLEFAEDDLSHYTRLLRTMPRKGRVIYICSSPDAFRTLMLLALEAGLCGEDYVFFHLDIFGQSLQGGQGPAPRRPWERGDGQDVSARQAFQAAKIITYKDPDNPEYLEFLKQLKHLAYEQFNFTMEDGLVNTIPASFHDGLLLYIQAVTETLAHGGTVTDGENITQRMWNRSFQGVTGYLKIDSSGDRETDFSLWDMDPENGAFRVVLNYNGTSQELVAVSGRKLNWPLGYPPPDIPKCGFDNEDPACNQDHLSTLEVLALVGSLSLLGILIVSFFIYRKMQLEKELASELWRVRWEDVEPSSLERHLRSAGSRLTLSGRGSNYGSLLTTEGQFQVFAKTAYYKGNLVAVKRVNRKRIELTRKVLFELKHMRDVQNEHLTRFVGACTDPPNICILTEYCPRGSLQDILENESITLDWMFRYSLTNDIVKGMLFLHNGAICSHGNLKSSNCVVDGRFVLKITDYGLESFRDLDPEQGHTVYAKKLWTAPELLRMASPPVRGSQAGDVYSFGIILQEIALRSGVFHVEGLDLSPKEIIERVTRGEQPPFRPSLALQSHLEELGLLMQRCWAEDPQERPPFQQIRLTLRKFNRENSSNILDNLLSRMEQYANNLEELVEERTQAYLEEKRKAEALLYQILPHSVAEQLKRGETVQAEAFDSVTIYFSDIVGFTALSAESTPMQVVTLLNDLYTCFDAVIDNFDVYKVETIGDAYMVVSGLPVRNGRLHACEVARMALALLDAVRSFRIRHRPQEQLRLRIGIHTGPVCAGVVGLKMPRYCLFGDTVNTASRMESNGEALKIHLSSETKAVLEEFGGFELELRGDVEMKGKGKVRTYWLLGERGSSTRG
With `O=C1/C(=C\c2ccc([N+](=O)[O-])cc2)CS(=O)(=O)C/C1=C/c1ccc([N+](=O)[O-])cc1`, the activation was 43.4% (active).

On to `COC(=O)c1c(NC(=O)COc2ccc(Cl)cc2Cl)sc2c1CC(C)(C)NC2(C)C`, for which the activation is 6%.

Consider `COC(=O)Nc1ccc(S(=O)(=O)N2CCN(CCN3C(=O)C4C5C=CC(C5)C4C3=O)CC2)cc1` (centres undefined), for which the activation is -1.89%.

Consider `CCCCN1C(=S)NC[C@@H]1C(C)CC` (some centres undefined), for which the activation was -0.8%.

Regarding `O=C(NCc1ccccc1)C(c1cccnc1)N(C(=O)c1csnn1)c1ccc(F)cc1` (centres undefined), the activation is 2.49%.

Turning to `[O-][n+]1c2c(nn1-c1ccc(Cl)c(Cl)c1)-c1nonc1CC2`, the activation was 9.72%.

As to `C/C(Cl)=C\Cn1c(Nc2cccc(C)c2)nc2c1c(=O)n(C)c(=O)n2C`, the activation is 51.1% (active).

As to `CS(=O)(=O)c1cccc(-c2ccc3nncn3c2)c1`, the activation was 4.9%.

As for `CCN(CC)C(CNC(=O)CSc1nnnn1-c1cccc(F)c1)c1ccco1` (centres undefined), the activation is 2.86%.

In the case of `COc1ccc(NC(=O)CN(C)C(=O)Cc2coc3cc(C)c(C)cc23)cc1`, the activation is 0.74%.

As for `Cc1nc(N2CCCC2C(=O)O)c2oc3ccccc3c2n1` (centres undefined), the activation was -1.86%.

With `O=C(CSc1nnc(-c2ccncc2)o1)Nc1cccc(Cl)c1`, the activation is -5.53%.

On to `CC1(C)CC(N(Cc2ccccc2)C(=O)Cc2ccccc2)CCO1` (centres undefined), for which the activation was -16.2%.

Turning to `C=CCOc1ccc(Cl)cc1CNCCCN1CCOCC1`, the activation is -6.85%.

`C#CCN([C@H](C(=O)OC)C(C)CC)S(=O)(=O)c1ccccc1Br` (some centres undefined): the activation is -4.19%.

Regarding `O=C(Cn1nnc(-c2ccc3c(c2)OCO3)n1)NCc1ccco1`, the activation is -5.64%.

As to `CCCSc1nsc(N)n1`, the activation is -1.07%.

`COCCCNC(NC(=O)c1ccc(OC)cc1)C(Cl)(Cl)Cl` (centres undefined): the activation was -6.96%.

With `Cc1ccc(S(=O)(=O)N2CCOCC2)cc1NC(=O)CSc1nnc(N)s1`, the activation was -4.98%.

In the case of `Cc1ccn(-c2cccc(-n3ccc(C)n3)n2)n1`, the activation is 5.87%.

As to `Cc1csc(NC(=O)C2CCCN2C(=O)OCC(C)C)n1` (centres undefined), the activation is -0.58%.

Consider `COc1ccc(/C=C/CN2CCN(Cc3ccc(C)cc3)C(CCO)C2)cc1` (centres undefined), for which the activation was 0.4%.

Consider `CN(C)CCN=c1cc(-c2ccccc2)oc2ccc(Cl)cc12`, for which the activation is 1.39%.

For the compound `C#CCCN([C@H](C(=O)OC)C(C)C)S(=O)(=O)c1ccc(F)cc1Br`, the activation is -5.17%.

Take `O=C(CCC1CCCN(Cc2ccc(O)c(Cl)c2)C1)NCc1ccccc1F` (centres undefined): the activation is 3.25%.

In the case of `CN(C)CCCn1c(SCCN2C(=O)c3ccccc3C2=O)nc2ccccc2c1=O`, the activation is -1.16%.

With `Cc1[nH][nH]c(=O)c1C(c1ccc(-c2ccc(Cl)cc2)o1)c1c(C)[nH][nH]c1=O`, the activation is 3.79%.

Turning to `CCOc1ccc(S(=O)(=O)N2CCC(c3ccccc3)CC2)cc1C(=O)O`, the activation is 0.54%.

For the compound `O=C(NCCCO)/C(=C\C=C\c1ccccc1)NC(=O)c1ccccc1Cl`, the activation is 1.06%.

In the case of `CSCCC(Nc1ccc(S(=O)(=O)N2CCOCC2)cc1[N+](=O)[O-])C(=O)OCC(=O)N(C(C)C)C(C)C` (centres undefined), the activation was 3.61%.

Regarding `O=C(/C=C/Sc1ncn[nH]1)c1ccc(Cl)cc1`, the activation was 64.8% (active).

Consider `CC(C)=CCN1CCN(Cc2ccc(Oc3ncccn3)cc2)CC1CCO` (centres undefined), for which the activation is -0.64%.

Consider `Cc1ccc(S(=O)(=O)NNC(=S)NC(C)(C)C)cc1`, for which the activation was 4.04%.

Consider `CC(C)COC(=O)n1c(=O)oc2ccc(S(=O)(=O)N3CCCCC3)cc21`, for which the activation was 0.62%.

Regarding `C=CCN1C(=O)[C@@H](CC(=O)NCCCCc2ccccc2)[C@]2(C(=O)OCC)CCCCC/C=C/12`, the activation was 3.65%.

In the case of `O=C(COC(=O)CSc1nnc(-c2ccc(Cl)cc2)o1)Nc1cc(Cl)cc(Cl)c1`, the activation was 60.5% (active).

Take `Cc1noc(C)c1COC(=O)COc1ccc(-c2ccccc2)cc1`: the activation is 42% (active).

As for `CCOC(=O)C(=O)N(Cc1ccccc1)c1ccccc1C(=O)Nc1cc(OC)ccc1OC`, the activation was -11.8%.

Consider `CSc1sc(C(=O)NNC(=O)c2ccc(Cl)cc2)c2c1C=CCC2`, for which the activation is -1.84%.

As for `Cc1ccsc1C1C(C#N)=C(N)OC2=C1C(=O)CC(C)(C)C2` (centres undefined), the activation was 1.86%.

`Cc1cc(C)nc(NC(=O)Nc2ccccc2C(F)(F)F)n1`: the activation was 9.79%.

As to `COc1ccccc1C(=O)N(C1=NC(C)CS1)c1ccc(Cl)cc1` (centres undefined), the activation was -15.5%.

In the case of `CCc1c(-c2ccccc2OC)ncn1CCc1ccccc1OC`, the activation was -8.39%.

For `CC(C)c1cc(C(=O)O)on1`, the activation was -0.6%.

In the case of `CCOC(=O)c1c(C)[nH]c(=S)c(C#N)c1-c1ccccc1`, the activation was 49.5% (active).

As for `CC[C@H](C)[C@@H](C(=O)N1CCNCC1)n1cc([C@@H](N)Cc2ccc(O)cc2)nn1`, the activation was -0.45%.

For `C#CCOc1ccccc1/C=C1/C(=O)ON=C1C`, the activation was 25.7%.

As to `O=C(OCC(=O)N1CCCC1)c1ccc(Cl)nc1`, the activation was -0.33%.

Turning to `Cc1nc(CNc2ncnc3ccc(-c4ccc5c(c4)OCO5)cc23)cs1`, the activation was 5.54%.

Regarding `CCN(CC)S(=O)(=O)c1ccc(CNC(=O)CN2C(=O)NC3(CCc4ccccc43)C2=O)cc1` (centres undefined), the activation is -0.1%.

Take `CN(CC(=O)Nc1c(Cl)cccc1Cl)C(=O)c1ccncc1`: the activation is 3.63%.

As for `CC1CCN(CCCNC(=O)CN2C(=O)CSc3ccc(S(=O)(=O)N4CCCCC4)cc32)CC1`, the activation is 3.44%.

Consider `COc1ccc(CCNC(=O)CSc2nc3c([nH]2)c(=O)n(C)c(=O)n3C)cc1`, for which the activation was -1.99%.

In the case of `Cc1cccc(-n2ncc(Cl)c(Cl)c2=O)c1`, the activation is 40.6% (active).

For `O=S(=O)(Nc1ccc(-c2ccc(N3CCOCC3)nn2)cc1)c1cc(Cl)ccc1Cl`, the activation is 0.58%.

As to `CC[n+]1cc(C)ccc1/C=C/c1ccc(N(C)C)cc1`, the activation is -28.2%.

`O=C(NCCCN1CCCCCC1)c1ccc(N2CCCC2=O)cc1`: the activation is -0.43%.

Take `COc1cc(CNc2ncn[nH]2)ccc1OCc1ccccc1C`: the activation was 0.42%.

`Cc1ccc(Cn2c(=N)c(S(=O)(=O)c3ccc(C)cc3)cc3c(=O)n4ccccc4nc32)cc1`: the activation is 0.3%.

Turning to `CCOc1ccccc1N1CCN(C(=S)Nc2ccc(S(N)(=O)=O)cc2)CC1`, the activation was 2.84%.

As to `Cc1ccc(S(=O)(=O)N2C[C@@H]3CCCC[C@@H]3[C@@H](C)[C@H]2c2cn(Cc3ccccc3)c3ccc(F)cc23)cc1`, the activation is 3.1%.

In the case of `CC#CC[N+](C)(C)CCCCCC`, the activation was 1.8%.

`CC(C)Oc1ccc(C(CC(=O)N2CCOCC2)C(C)C)cc1` (centres undefined): the activation was -1.14%.

Turning to `Cc1ccc(NC(=O)CN(C)C(=O)COC(=O)C(C)(C)Oc2ccc(Cl)cc2)cc1`, the activation was -1.24%.

In the case of `CCCCCCCCN1C(=O)[C@@H](CC(=O)NCc2ccccc2)C[C@@]2(C(=O)OC)C1=C[C@H](C(C)(C)C)O[C@@H]2C`, the activation was 2.65%.

In the case of `CCc1c(C)[nH]c(=S)c(C#N)c1C`, the activation is 2.4%.

Turning to `Cc1ccc(N2C(=O)C3C4C=CC(CC4)C3C2=O)cc1Cl` (centres undefined), the activation was 2.95%.

For the compound `C/C=C/c1ccc(OCCOc2ccc(C=O)cc2OC)c(OC)c1`, the activation is 3.2%.

Take `CC1(C)Cc2nc3sc4c(SCC(=O)NC(c5ccccc5)c5ccccc5)ncnc4c3cc2CO1`: the activation is 52.8% (active).

For `COc1ccc(C(CC(=O)c2ccccc2)S(=O)(=O)c2ccccc2)cc1` (centres undefined), the activation is -10.5%.

With `C=C1CCN([C@H](C(=O)NCc2cc(OC)c(OC)c(OC)c2)C(C)C)S(=O)(=O)c2ccccc21`, the activation is 4.37%.

On to `COC(=O)CN1C(=O)[C@H]2[C@@H](C3CC3)N3C(=O)CN(Cc4ccc(-c5ccccc5)cc4)C(=O)[C@@]3(Cc3ccccc3)[C@H]2C1=O`, for which the activation was 4.81%.

Turning to `Fc1ccc(Nc2nnns2)cc1`, the activation is 3.58%.

Turning to `CCCCCn1c(SCCC(C)C)nc2c1c(=O)[nH]c(=O)n2C`, the activation is 1.84%.

`CCCn1nnnc1NC(=O)COc1ccc(Cl)cc1C`: the activation is 0.54%.

With `Cn1c(=O)c2c(nc(N/N=C/c3cccs3)n2Cc2ccc(Br)cc2)n(C)c1=O`, the activation was 18.6%.

As to `CCCCOc1ccc(N(CC(=O)NCC2CCCO2)C(=O)CCC(=O)Nc2cc(C)ccn2)cc1` (centres undefined), the activation is 0.77%.

With `O=C(CSc1nnc(-c2ccncc2)o1)NCc1ccc(Cl)cc1`, the activation is -2.38%.

Take `O=C(CSc1nc2ccccc2n1Cc1ccccc1)NNC(=S)Nc1ccccc1`: the activation is 0.91%.

`COc1ccnc2c1c(=O)n(Cc1cccc(F)c1)c(=O)n2C`: the activation is 8.86%.

On to `COc1ccc(NC(=O)C(CC(C)C)NC(=O)C2CCC(C)CC2)cc1` (centres undefined), for which the activation was -0.39%.

For the compound `Cc1ccc(C(=O)NC(=S)Nc2ccc3[nH]c(=O)[nH]c3c2)cc1C`, the activation is -4.45%.

For the compound `CCN(CC(=O)Nc1cc(Cl)ccc1C)C(=O)CSCc1ccc(C)cc1`, the activation was -0.6%.

Turning to `COCCN(Cc1ccccc1)C(=O)Cc1ccc(S(=O)(=O)N2CCOCC2)s1`, the activation is -2.49%.

With `CC(=O)NC(c1cccs1)c1cc(Br)c2cccnc2c1O` (centres undefined), the activation is -1.9%.

For the compound `COc1ccc(N(CC(=O)NCC2CCCO2)C(=O)CCC(=O)Nc2nccs2)c(OC)c1` (centres undefined), the activation is 4.75%.

`COc1ccccc1-n1nnnc1S(=O)(=O)Cc1ccc(Cl)cc1`: the activation is 0.71%.

On to `COc1cc(/C=C2/C(=O)ON=C2C)ccc1OCc1cccc(F)c1`, for which the activation is 52.6% (active).

As to `COc1ccc(CCNC(=O)COc2ccc3c(c2)OCO3)cc1`, the activation is -3.12%.

With `CCOc1c(Br)cc(/C=C2\C(=O)N(CCC#N)N=C2C)cc1OC`, the activation was 40.1% (active).

On to `C[C@@H](Nc1nc(-c2ccccc2)nc2c1oc1ccccc12)C(=O)O`, for which the activation is -3.4%.

For `NC(N)=NCCCc1cn(CC(=O)N2CCNCC2)nn1`, the activation is -2.97%.

On to `CCOc1ccc(-n2cnc3c(=O)[nH]c(N)nc32)cc1`, for which the activation was 23%.

On to `COc1ccc([N+](=O)[O-])cc1NC(=O)CC1SC(=Nc2cccc(C)c2C)N(/N=C(\C)c2ccc(C)cc2)C1=O` (centres undefined), for which the activation is 0.41%.
